# Test results from PubChem BioAssay (NCATS).
# Records with an inconclusive call do not appear. Calls of active or inactive are those of the source. The call rests on the fitted dose curve; in most records, active means well fitted inhibition curve with a large enough effect; inconclusive means small, poorly fitted or top-dose-only effect; inactive means no such curve, though single readings can be large or run the other way.
# Target: Tumor susceptibility gene 101 protein (Homo sapiens) (UniProt Q99816)
# Test: qHTS Assay for Iinhibitors of HIV-1 Budding by Blocking the Interaction of PTAP/TSG101: Hit Validation (AID 651600); further: nearly all actives have a fitted effect of over 70% in size
# Conditions: PTAP peptide/TSG101 UEV interaction, biochemical assay; series mostly up to 57.5 µM; activity change, negative = inhibition: at the top concentration
# Procedure, shortened: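 Compounds are added to the Tsg101 binding domain (10 uM final) in pH 7.5 HEPES buffer. FITC-PTAP peptide follows at 50 nM final. After 20 min at r.t., polarized FITC emission is measured.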
# On the % scale 0 is the no-effect control and ±100 the full control effect; potency means the concentration at half of the fitted maximal effect.
# Tumor susceptibility gene 101 protein (Homo sapiens), sequence (Q99816 whole entry, looked up): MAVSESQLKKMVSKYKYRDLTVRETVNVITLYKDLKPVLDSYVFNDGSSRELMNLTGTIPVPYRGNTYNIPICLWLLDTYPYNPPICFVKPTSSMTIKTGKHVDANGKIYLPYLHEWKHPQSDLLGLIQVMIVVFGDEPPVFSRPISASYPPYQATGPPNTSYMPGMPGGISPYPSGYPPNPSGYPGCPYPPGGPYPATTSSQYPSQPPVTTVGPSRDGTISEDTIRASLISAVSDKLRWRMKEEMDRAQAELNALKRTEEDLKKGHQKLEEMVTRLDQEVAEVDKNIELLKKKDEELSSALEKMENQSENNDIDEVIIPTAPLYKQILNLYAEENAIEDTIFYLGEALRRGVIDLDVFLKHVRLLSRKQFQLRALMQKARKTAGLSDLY
SMILES,Potency,"activity change, negative = inhibition"
O=C(OCCN1C(=O)c2cccc3c(N4CCOCC4)ccc(c23)C1=O)c1ccc(Cl)cc1,18.3 µM (active),
Cn1cc(/C=C2\SC(=S)N(NC(=O)c3ccccc3)C2=O)c2ccccc21,,11.4% (inactive)
CC(C)(C)C(=O)c1sc2nc(-c3cccs3)cc(C(F)(F)F)c2c1N,,11.5% (inactive)
N#Cc1c(C#N)c(O)c2ccccc2c1O,,-14.3% (inactive)
CC(C)(C)OC(=O)NC(Cc1ccccc1)C(=O)N1CCC(C(=O)NCC(=O)Nc2ccc(F)cc2)CC1 (stereo not given),,0.595% (inactive)
Cn1cc(/C=C(\C#N)C(=O)Nc2ccccc2O)c2ccccc21,,-11.1% (inactive)
Nc1nnnn1/N=C/c1cc(Cl)cc(Cl)c1O,18.3 µM (active),
O=c1[nH]c2c(s1)C=Nc1ccccc1N2,9.19 µM (active),
Cc1cc2c(cc1C)NC(c1c(C)n(C)n(-c3ccccc3)c1=O)C1=C(CC(C)(C)CC1=O)N2 (stereo not given),,6.09% (inactive)
CC(=O)c1cccc(-n2nnnc2SCC(=O)Nc2cc(C)on2)c1,,11.4% (inactive)
O=C(CN1C(=O)NC(Cc2c[nH]c3ccccc23)C1=O)Nc1ccccc1C(F)(F)F (stereo not given),,9.87% (inactive)
COCCN(CCOC)Cc1c(O)ccc2c1O/C(=C\c1ccco1)C2=O,13 µM (active),
Cn1c(=O)cc2c3c(c(N4CCCCC4)ccc31)C(=O)c1ccccc1-2,,-21.2% (inactive)
CC1(C)CC(=O)C2=C(C1)OC(N)=C(C#N)[C@@H]2c1ccccc1[N+](=O)[O-],,-10.1% (inactive)
COc1ccc(C2C(C(=O)c3cccs3)=C(O)C(=O)N2c2nnc(C)s2)cc1OC (stereo not given),6.51 µM (active),
Cc1ccc(NC(=O)/C(C#N)=C(\N)C(Cl)(Cl)Cl)nc1,18.3 µM (active),
CC[C@@]1(C(=O)OC)N[C@H](CN(C)C(=O)c2ccc(C)cc2)[C@@H]2C(=O)N(Cc3ccccc3)C(=O)[C@@H]21,,6.11% (inactive)
COc1ccc(OC)c(NC(=O)CCN2CC(C)CC(C)C2)c1 (stereo not given),,5.24% (inactive)
CCOc1ccc(NC(=O)c2ccc3c(c2)CCN3S(C)(=O)=O)cc1,,2.45% (inactive)
O=c1[nH]nc(-c2ccc(F)cc2)cc1Cc1ccc(F)cc1,,4.58% (inactive)

SMILES,Potency,"activity change, negative = inhibition"
CCCCCCCCOc1ccc(C2OC34CCCCC3C(C#N)(C#N)C2(C#N)C(=N)O4)cc1 (stereo not given),,-14.4% (inactive)
S=C(NCc1ccccc1)Nc1cccc(Cl)c1,,-1.4% (inactive)
Cc1c(C(=O)Nc2cccc(C(F)(F)F)c2)sc2nc3n(c(=O)c12)CCCC3,,6.36% (inactive)
Cc1ccc(CSc2nnc3c(n2)OC2(Nc4ccccc4-3)C(=O)Nc3ccc(F)cc32)cc1 (stereo not given),,-4.93% (inactive)
CN(C)CCNc1ccc2ncn3c4ccc(O)cc4c(=O)c1c23,8.19 µM (active),
CCc1c(C)sc(NC(=O)c2ccccc2[N+](=O)[O-])c1C(N)=O,,7.8% (inactive)
ClCc1nc2ccccc2n1Cc1ccccc1,,-12.9% (inactive)
CC1CCc2cccc3c2N1c1cc(C#N)c(C#N)cc1O3 (stereo not given),,-68.5% (inactive)
O=C1Nc2ccc(Cl)cc2C12Nc1ccccc1-c1nnc(SCc3ccccc3F)nc1O2 (stereo not given),,-15.6% (inactive)
C=CCOc1ccc(C2OC34CCCCC3C(C#N)(C#N)C2(C#N)C(=N)O4)cc1 (stereo not given),25.9 µM (active),
COc1ccc(N(C(=O)c2snc(C(N)=O)c2N)C(C(=O)NC2CCCC2)c2ccc3ncccc3c2)cc1 (stereo not given),,5.83% (inactive)
O=C(Nc1nc2c(s1)CN(Cc1ccccc1)CC2)c1cccc(S(=O)(=O)N2CCc3ccccc32)c1,,5.42% (inactive)
COc1ccc(NC(=O)c2nc(-c3ccc(C)cc3)n3c2CCCCC3)cc1,,-6.7% (inactive)
O=C(NCc1cc(C(F)(F)F)ccc1Cl)c1cccc2c1C(=O)c1ccc(N3CCC(Cc4ccccc4)CC3)cc1S2(=O)=O,13 µM (active),
CCOC(=O)Cn1c(=O)c(-c2cc(Br)ccc2N)nc2ccccc21,,9.69% (inactive)
O=[N+]([O-])c1cc(Cl)cc(/C=N/n2cnnc2)c1O,,-1.41% (inactive)
CCn1c(/C=C/c2cc[n+](C)cc2)nc2ccccc21,,-28.1% (inactive)
COc1cc(C2C=C(c3cccs3)Nc3ncnn32)cc(OC)c1OC (stereo not given),,-9.22% (inactive)
Cc1ccc(NC(=S)Nc2ccc3nc(-c4ccccn4)c(-c4ccccn4)nc3c2)cc1C,,-14.8% (inactive)
O=C(NCc1ccco1)c1cccc2c1C(=O)c1ccc(N3CCC(Cc4ccccc4)CC3)cc1S2(=O)=O,,-18.3% (inactive)
